Sampled rows, rich in hits. Any-hit rate of the full collection: about 5.3%.
Tau FP inhib – blocks human tau fibril formation measured by polarization; P10636; actives 0.39% (n = 280,000); AID 1468; K18 P301L tau heparin fibrillization, Alexa594 FP, 6 h; Potency, µM (series often up to 57.7 µM), without a hit: at the highest dose activity, negative = inhibition, usual class: inhibitors; also: potency is read from the fitted curve at half-maximal effect; nearly all actives have a fitted effect of over 55% in size
Target sequence (P10636 561-689 P618L limits assumed): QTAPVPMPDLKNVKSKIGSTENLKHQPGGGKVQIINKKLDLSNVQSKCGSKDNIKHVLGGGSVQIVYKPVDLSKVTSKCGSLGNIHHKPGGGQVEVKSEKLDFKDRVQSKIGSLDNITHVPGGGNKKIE
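FP of Alexa 594-tau after heparin (20 uM) induction. Substrate: human K18 P301L, 15 uM unlabeled, 0.24 uM labeled. Buffer 100 mM sodium acetate pH 7. 6 hr, 37 C.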
Sfp PPTase inh – Sfp phosphopantetheinyl transferase inhibition. Potency, µM, for the others: largest response in the series, negative = inhibition, most hits filed as inhibitors. Biochemical Sfp PPTase activity, qHTS. Q9F4F7. actives 3.5% (n = 310,000). AID 1490;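 also: the enzyme is Sfp with the accession as filed and its product quenches rhodamine fluorescence; potency is read from the fitted curve at half-maximal effect; 0% = enzyme reaction without inhibitor and -100% = no enzyme wells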
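Buffer: 50 mM Hepes-Na pH 7.6, 10 mM MgCl2, 0.01% Nonidet P-40, 0.01% BSA. Enzyme 15 nM, pre-exposed to compound 15 min; substrates then added and fluorescence change tracked over 30 min.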
Coupling enz – coupling enzyme interference in Giardia aldolase counter-screen; coupling enzyme system counterscreen, AmpLite Red fluorescence; activity change, negative = inhibition, % at 58.2 µM, hits read low; actives 0.67% (n = 290,000); AID 2472; in the data active = activity change below about -30%
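Activity here indicates interference with the coupling reaction, not aldolase inhibition. Compounds at 57.5 uM final met coupling enzymes for 10 min at RT; substrate and AmpLite Red detection followed, with a 525/598 nm fluorescence read after 20 min.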
Tau fibril ThT – blocks human tau fibril formation measured by thioflavin T; P10636; recombinant tau K18 P301L, heparin-induced fibrillization, ThT fluorescence; Potency, µM (top dose mostly 57.4 µM), inactives show at the highest dose activity, negative = inhibition, most hits filed as inhibitors; actives 2.1% (n = 270,000); also: potency is read from the fitted curve at half-maximal effect; nearly all actives have a fitted effect of over 55% in size
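Tau K18 P301L fragment (15 uM unlabeled plus 0.24 uM Alexa 594-labeled) in 100 mM sodium acetate pH 7 with compound, fibrillization induced by 20 uM heparin for 6 hr at 37 C. Thioflavin T (30 uM) added, fluorescence read after 1 hr (ex 450, em 510 nm).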
KDM4E inh – JMJD2E (human) inhibition | B2RXH2 | JMJD2E catalytic domain, FDH-coupled NADH fluorescence (FDH is formaldehyde dehydrogenase) | Potency, µM (highest dose often 57.1 µM), without a hit: at the highest dose activity change, negative = inhibition, most hits filed as inhibitors | actives 1.6% (n = 230,000); active = well fitted inhibition curve with a large enough effect, not every such curve was filed as active; inconclusive = small, poorly fitted or top-dose-only effect, or another doubt; inactive = no such curve, though single readings can be large or run the other way;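 also: potency is read from the fitted curve at half-maximal effect; 0% = wells with enzyme and -100% = buffer wells without enzyme; nearly all actives have a fitted effect of over 50% in size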
Target sequence (B2RXH2 1-337 limits assumed): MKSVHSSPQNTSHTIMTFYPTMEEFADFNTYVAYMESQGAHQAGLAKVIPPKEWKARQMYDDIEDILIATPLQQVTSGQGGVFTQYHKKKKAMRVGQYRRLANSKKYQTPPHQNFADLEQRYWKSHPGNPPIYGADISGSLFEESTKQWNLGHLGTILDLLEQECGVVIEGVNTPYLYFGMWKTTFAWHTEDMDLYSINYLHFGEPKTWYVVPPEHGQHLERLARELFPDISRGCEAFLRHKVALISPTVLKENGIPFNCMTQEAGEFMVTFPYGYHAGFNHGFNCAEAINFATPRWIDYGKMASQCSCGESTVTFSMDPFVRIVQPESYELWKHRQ
Tau fluor counter – counter-screen for tau fibril formation inhibitors. tau K18 P301L Alexa594 fluorescence, heparin fibrillization. Potency, µM (doses to about 57.7 µM), for the others: top-dose activity change, negative = decrease. actives 0.93% (n = 280,000). AID 1463; also: potency is read from the fitted curve at half-maximal effect; nearly all actives have a fitted effect of over 55% in size
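Human tau K18 P301L (15 uM unlabeled, 0.24 uM Alexa 594-labeled) in 100 mM sodium acetate pH 7 with 20 uM heparin, 6 hr at 37 C. ThT 30 uM added, 1 hr ambient; Alexa 594 FP and total fluorescence read at 555/632 nm.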
Numbers without * were called inactive; ? = inconclusive; . = no result given; [ ] = dose if it differs, or a comment. Unless noted, calls follow the shape of the dose curve; as a rule, active = well fitted curve in the direction sought with a large enough effect; inconclusive = small, poorly fitted or top-dose-only effect, or another doubt; inactive = no such curve, though single readings can be large; an effect the other way counts as inactive or inconclusive. Unless noted, % is scaled to controls: 0 for no effect and ±100 for the full control effect.

SMILES	Tau FP inhib	Sfp PPTase inh	Coupling enz	Tau fibril ThT	KDM4E inh	Tau fluor counter
C/C=C\C=C\C(=O)Nc1cccc(C2=NOC3(C2)C[C@@H](C(N)=O)N(C(=O)C(c2ccccc2)c2ccccc2)C3)c1 (stereo partly specified)	-10.0%	17.8µM*	-4.0	?	-5.6%	-16.1%
CC(=O)c1ccc(N(C)C)c2c(N(C)C)cccc12	-0.7%	-28.9%	-55.0*	-3.4%	-7.2%	-3.0%
NC(=O)C1(N2CCCCC2)CCN(C(=O)Nc2ccccc2C(F)(F)F)CC1	-13.9%	?	-34.5*	7.3%	-1.1%	1.7%
CN(C)c1ccc(/C=C/C(=O)c2ccccc2)cc1[N+](=O)[O-]	4.0%	-14.7%	-1.6	10µM*	-0.7%	?
CC(=O)CSc1nc2cc3c(cc2cc1C#N)OCCO3	14.8%	26.5%	-43.5*	1.58µM*	?	?
O=C1N=c2ccccc2=C1c1sc(Nc2ccc(O)cc2)nc1O	5.4%	56.2µM*	-0.9	2.24µM*	0.8%	14.1µM*[quencher]
Cc1onc(-c2ccccc2Cl)c1C(=O)NCc1nc(-c2ccccc2)no1	-6.0%	89.1µM*	-1.7	-4.4%	-12.3%	-15.8%
Cc1c(NC(=O)/C(C#N)=C/c2ccccc2)c(=O)n(-c2ccccc2)n1C	-7.2%	-4.1%	1.2	-9.4%	6.0%	-2.9%
Fc1ccc(F)c(C2=NNC(=Nc3ccccc3F)SC2)c1	-7.4%	-21.3%	0.8	-6.9%	4.1%	-16.3%
Cc1ccc([N+](=O)[O-])cc1NC(=S)NC(=O)c1c(Cl)cnn1C	.	44.7µM*	0.3	.	.	.
CCC1CCc2c(sc(NC(=O)c3ccco3)c2C(N)=O)C1 (stereo unspecified)	-5.7%	-6.4%	4.3	?	?	-25.7%
CN1c2ccccc2-c2nc(SCC(=O)Nc3ccccc3C(F)(F)F)ncc2S1(=O)=O	-7.4%	.	.	?	.	?
CCOC(=O)[C@]1(C(NC(=O)OC)c2ccccc2)CCCC1=O (stereo partly specified)	2.1%[11.6 µM]	-6.6%	-0.4	5.2%[11.5 µM]	.	12.1%[11.6 µM]
CCNc1nc(-c2cc(C)n(Cc3ccco3)c2C)cs1	-1.1%	22.4µM*	-14.0	?	5.1%	-19.1%
CN1C(=O)CC(Sc2ccccc2C(=O)O)C1=O (stereo unspecified)	-2.8%	8.8%	2.9	-15.9%	-8.7%	-3.4%
Clc1ccccc1-c1cc(NCc2ccccc2)ncn1	.	18.4%	-2.3	.	.	.
Cc1cc(C#N)c(C)n1-c1cc(S(=O)(=O)N2CCOCC2)ccc1N1CCCC1	-10.4%	39.8µM*	-1.4	-5.4%	0.0%	-3.8%
COc1cc(N=c2ssnc2Cl)cc(OC)c1	2.7%	1.78µM*	-12.2	-1.4%	20µM*	-8.7%
COc1ccccc1CNC(=O)c1cccc(-c2ccccc2OC)n1	1.0%[81.3 µM]	15.2%	1.5	-12.6%[81.4 µM]	.	-7.7%[81.3 µM]
COc1cc(/C=C(/C#N)c2nc3ccccc3[nH]2)ccc1Oc1ncccc1[N+](=O)[O-]	9.2%	0.5%	1.6	?	-1.1%	?
COC(=O)C1=C(C)NC(C)=C([N+](=O)[O-])[C@@H]1c1ccccc1C(F)(F)F	-3.7%	-12.2%	-5.7	?	7.5%	-15.8%
CCCCCC(=O)N(O)C1CC(=O)N(c2ccccc2)C1=O (stereo unspecified)	0.8%	12.6µM*	6.0	?	-5.6%	2.1%
COc1cccc(-c2oc3ccccc3c(=O)c2O)c1	-5.0%	-10.9%	-0.9	?	?	?
C/C=C(\C=C\[C@@H](C)C/C=C/CC/C=C/C=C\C[C@@H](OC)/C(C)=C\C=C(C)C)CC(=O)O	.	0.9%	-3.2	.	.	.
COc1ccc2c(c1)CC/C(=C\C=C\c1ccccc1OC)C2=O	6.2%	25.1µM*	-40.3*	7.1%	1.8%	9.2%
c1ccc(N2CCOCCOCCOCCOCCOCC2)cc1	-10.0%	14.9%	1.1	-10.9%	6.9%	-8.1%
NC(=S)N=Nc1c(O)[nH]c2c(Br)cc(Br)cc12	15.8%	-1.5%	-7.9	7.94µM*	-3.5%	-17.5%
